Source: PubChem BioAssay
The source made the active and inactive calls.

Columns and labels:
[1] = tested on: XIP peptide (Xip251-270) binding; test: XIP fragment 251-270 binding compounds – biochemical, small-molecule microarray, fluorescence 635/667 nm, 0.1 µg/mL protein, primary screen (AID 1182); details: fluorescent protein binding, 635 nm, higher = more signal, called active from +8 up or from −8 down
[2] = tested on: XIP peptide (Xip251-270); test: compounds binding XIP fragment 251-270 – biochemical, small-molecule microarray, fluorescence 635/667 nm, 0.5 µg/mL protein, primary screen (AID 1183); details: fluorescence 635 nm, higher = more signal
[3] = blood-stage malaria parasite viability loss – strain 3D7, DAPI fluorescence, 100 nL, primary screen (AID 1184);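 note: parasites grown inside human red blood cells in medium with human serum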; details: P. falciparum 3D7 growth, 3 d, higher = more signal
[4] = biological target: Homeobox protein Hox-A13 (Mus musculus) (UniProt Q62424); test: disruptors of Hoxa13 oligonucleotide interaction – biochemical, fluorescence polarization, labeled oligonucleotide, primary screen (AID 1185); details: Hoxa13:DNA binding, 15 min, higher = more signal, called active from +8 up or from −8 down
Homeobox protein Hox-A13 (Mus musculus), sequence (Q62424 whole entry, looked up): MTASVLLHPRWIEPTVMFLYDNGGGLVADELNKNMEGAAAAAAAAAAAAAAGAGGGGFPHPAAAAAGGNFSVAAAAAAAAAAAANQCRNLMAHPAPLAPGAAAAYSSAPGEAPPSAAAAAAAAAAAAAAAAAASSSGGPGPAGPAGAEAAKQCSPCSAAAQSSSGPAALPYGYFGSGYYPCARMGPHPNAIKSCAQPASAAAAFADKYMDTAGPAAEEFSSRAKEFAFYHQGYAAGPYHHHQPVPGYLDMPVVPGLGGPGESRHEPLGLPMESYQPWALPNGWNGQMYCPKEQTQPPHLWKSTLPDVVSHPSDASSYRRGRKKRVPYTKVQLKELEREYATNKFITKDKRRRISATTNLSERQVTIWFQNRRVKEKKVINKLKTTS

Structure (SMILES)	composite z-score [1]	composite z-score [2]	z-score [3]	z-score [4]
CON=CC[C@@H]1C=C[C@H](OC(C)=O)[C@@H](COC(C)=O)O1	0.726 (inactive)	0.763	1.2	0.463 (inactive)
CON=C[C@@H](C)[C@H](OCc1ccccc1)C(C)C	-0.372 (inactive)	-0.647	-1.11	3.84 (inactive)
COC(=O)CC=C[C@@H](C)[C@@H](C=NO[C@H](C)c1cn([C@H](CO)Cc2ccccc2)nn1)OC	0.312 (inactive)	0.367	-0.866	-1.89 (inactive)
Cc1ccc(S(=O)(=O)n2c3ccccc3c3nnc(C(=O)c4ccccc4)nc32)cc1	0.912 (inactive)	0.249	0.892	-3.73 (inactive)
C#CCCCON=C1C[C@@H](O)[C@@H](O)[C@@H]2[C@@H]3C(=O)N(c4ccc(F)cc4F)C(=O)[C@@H]3CC[C@H]12	1.55 (inactive)	0.683	-0.0103	-0.42 (inactive)
Cc1ccc(S(=O)(=O)N[C@@H]2COC(=O)[C@@H](C)COC(=O)CC=C[C@H]2C)cc1	-0.21 (inactive)	0.038	0.393	-0.0483 (inactive)
CC(=O)Nc1ccc([C@@H]2N[C@H](C(=O)O)CC[C@H]2C)cc1	-0.0813 (inactive)	0.119	0.962	-0.107 (inactive)
CCOC(=O)NN=C1C[C@@H](O)[C@@H](O)[C@@H]2[C@@H]3C(=O)N(c4cccc(Oc5ccccc5)c4)C(=O)[C@@H]3CC[C@H]12	0.389 (inactive)	0.0776	0.275	1.22 (inactive)
COC(=O)CC=C[C@@H](C)[C@H](OCc1cccc(-c2ccccc2)c1)C1CCCCC1	0.704 (inactive)	0.881	-0.257	-1.35 (inactive)
COc1cccc([C@H]2Oc3ccc(OC)cc3C(=NO[C@@H](C)c3cn([C@H](CO)Cc4ccccc4)nn3)[C@@H]2O)c1	0.213 (inactive)	0.502	-0.868	-6.48 (inactive)
CCOC(=O)NN=C1C[C@@H](O)[C@@H](O)[C@@H]2[C@@H]3C(=O)N(C(C)(C)C)C(=O)[C@@H]3CC[C@H]12	-0.188 (inactive)	0.29	0.202	0.772 (inactive)
CCCNC(=O)OC[C@H]1O[C@H](CCON=C(C)CCC(=O)OC[C@H]2O[C@H](c3ccccc3)C=C[C@@H]2Oc2ccc(OC)cc2)C=C[C@@H]1Oc1ccc(OC)cc1	0.146 (inactive)	-0.138	-0.935	-2.1 (inactive)
COc1cccc([C@H]2Oc3ccc(OC)cc3C(=NOC(C)CN3CCCCc4nc(C)c(C)cc43)[C@@H]2O)c1 (stereo partly drawn)	1.06 (inactive)	0.195	0.25	-4.68 (inactive)
COc1ccc(O[C@H]2C=C[C@@H](c3ccccc3)O[C@@H]2COC(=O)CCC(C)=NOC(C)CN2CCCc3nc(C)c(C)cc32)cc1 (stereo partly drawn)	0.53 (inactive)	0.552	-1.95	-5.13 (inactive)
CCCCC#C[C@@H]1C=C[C@H](Oc2cc(OC)c(OC)c(OC)c2)[C@@H](COC(=O)OCC)O1	0.392 (inactive)	0.355	0.421	-5.07 (inactive)
CCOC(=O)CCN1C(=O)[C@H]2[C@H]3[C@H](O)[C@H](O)CC(=NOCc4ccccc4)[C@H]3CC[C@H]2C1=O	-0.207 (inactive)	-0.0274	0.172	0.313 (inactive)
C[n+]1ccc(-c2ccc(CO)cc2)cc1	0.725 (inactive)	-0.227	1.09	-2.76 (inactive)
CCOC(=O)[C@H](CC(C)C)NC(=O)CCC1CC(OC(=O)NCCc2ccc(F)cc2)CC2(CCCC(COC(=O)NCCC(C)C)O2)O1 (stereo partly drawn)	-0.0575 (inactive)	-0.228	-0.329	-2.83 (inactive)
COC(=O)CC=C[C@@H](C)[C@@H](C=NO[C@@H](C)c1cn([C@H](CO)Cc2ccccc2)nn1)OC	-0.179 (inactive)	0.0522	0.141	-0.41 (inactive)
O=c1n(-c2ccccc2)c(=O)n2n1CC[C@@H]1C(=NOCc3ccccc3)[C@H]3O[C@H]3[C@@H](O)[C@@H]12	-0.368 (inactive)	-0.0725	-0.557	-4.06 (inactive)
C#CCCCON=C1C[C@@H](O)[C@@H](O)[C@@H]2[C@@H]3C(=O)N(Cc4ccccc4)C(=O)[C@@H]3CC[C@@H]12	-0.186 (inactive)	-0.148	0.542	-0.417 (inactive)
O=C1[C@H]2[C@H]3[C@H](O)[C@H](O)CC(=NOCc4ccccc4)[C@@H]3CC[C@H]2C(=O)N1C[C@@H]1CCCO1	-0.308 (inactive)	0.625	-0.0671	-1.49 (inactive)
